The whole screen tested about 5,500 compounds, of which about 2,000 (36%) were called active. Not shown: some 18% with an inconclusive outcome. Rule as the data show it: active = normalized growth mostly below about 0.91 (no sharp cut-off); inconclusive = no clear call, values can overlap the other calls; inactive = mostly above about 0.92. The list shows a part of the results.
Assay: chemical genetic growth profiling, strain panel (AID 1159580);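 also: tested at 20 µM; growth read once vehicle control cultures reached saturation at 30 °C; 1 = growth at the plate median or of vehicle wells; lower values mean less growth of the strain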
Conditions: S. cerevisiae deletion strains, growth OD
[1] = locus YAR019C, strain CDC15, active compounds read low
[2] = locus YBL105C, strain PKC1, active compounds read low
[3] = locus YBR135W, strain CKS1, active compounds read low
[4] = locus YBR136W, strain MEC1, active compounds read low
[5] = locus YBR160W, strain CDC28, active compounds read low
[6] = locus YDL017W, strain CDC7, active compounds read low
[7] = locus YDL028C, strain MPS1, active compounds read low
[8] = locus YDL101C, strain DUN1, active compounds read low
[9] = locus YDL108W, strain KIN28, active compounds read low
[10] = locus YDL132W, strain cdc53, active compounds read low
[11] = locus YDL214C, strain PRR2, active compounds read low
[12] = locus YDR052C, strain DBF4, active compounds read low
[13] = locus YDR054C, strain cdc34, active compounds read low
[14] = locus YDR226W, strain ADK1, active compounds read low
[15] = locus YDR477W, strain SNF1, active compounds read low
[16] = locus YER123W, strain YCK3, active compounds read low
[17] = locus YER133W, strain GLC7, active compounds read low
[18] = locus YFL009W, strain cdc4, active compounds read low
[19] = locus YFL029C, strain CAK1, active compounds read low
[20] = locus YFR003C, strain YPI1, active compounds read low
[21] = locus YFR019W, strain FAB1, active compounds read low
[22] = locus YFR028C, strain CDC14, active compounds read low
[23] = locus YGR040W, strain KSS1, active compounds read low
[24] = locus YGR052W, strain FMP48, active compounds read low
[25] = locus YGR092W, strain DBF2, active compounds read low
[26] = locus YHR030C, strain SLT2, active compounds read low
[27] = locus YHR079C, strain IRE1, active compounds read low
[28] = locus YHR082C, strain KSP1, active compounds read low
[29] = locus YHR205W, strain SCH9, active compounds read low
[30] = locus YIL147C, strain SLN1, active compounds read low
[31] = locus YJL095W, strain BCK1, active compounds read low
[32] = locus YJL128C, strain PBS2, active compounds read low
[33] = locus YJL157C, strain FAR1, active compounds read low
[34] = locus YJR016C, strain ILV3, active compounds read low
[35] = locus YJR066W, strain TOR1 (second series), active compounds read low
[36] = locus YJR066W, strain TOR1, active compounds read low
[37] = locus YKL048C, strain ELM1, active compounds read low
[38] = locus YKL067W, strain YNK1, active compounds read low
[39] = locus YKL101W, strain HSL1, active compounds read low
[40] = locus YKL193C, strain SDS22, active compounds read low
[41] = locus YKL203C, strain TOR2, active compounds read low
[42] = locus YLR113W, strain HOG1, active compounds read low
[43] = locus YLR133W, strain CKI1, active compounds read low
[44] = locus YLR403W, strain SFP1, active compounds read low
[45] = locus YML070W, strain DAK1, active compounds read low
[46] = locus YMR001C, strain CDC5, active compounds read low
[47] = locus YMR205C, strain PFK2 (second series), active compounds read low
[48] = locus YMR277W, strain FCP1, active compounds read low
[49] = locus YNL006W, strain LST8, active compounds read low
[50] = locus YNL020C, strain ARK1, active compounds read low
[51] = locus YNL161W, strain CBK1, active compounds read low
[52] = locus YNL183C, strain NPR1, active compounds read low
[53] = locus YNL207W, strain RIO2, active compounds read low
[54] = locus YNL222W, strain SSU72, active compounds read low
[55] = locus YNL307C, strain MCK1 (second series), active compounds read low
[56] = locus YOL078W, strain AVO1, active compounds read low
[57] = locus YOL136C, strain PFK27, active compounds read low
[58] = locus YOR061W, strain CKA2, active compounds read low
[59] = locus YOR119C, strain RIO1, active compounds read low
[60] = locus YOR231W, strain MKK1, active compounds read low
[61] = locus YOR329C, strain SCD5, active compounds read low
[62] = locus YPL031C, strain PHO85, active compounds read low
[63] = locus YPL153C, strain RAD53, active compounds read low
[64] = locus YPL204W, strain HRR25, active compounds read low
[65] = locus YPL209C, strain IPL1, active compounds read low
[66] = locus YPL256C, strain CLN2, active compounds read low
[67] = locus YPR025C, strain CCL1, active compounds read low
[68] = locus YPR106W, strain ISR1, active compounds read low
[69] = locus YPR111W, strain DBF20, active compounds read low
[70] = strain NNK1, active compounds read low
[71] = strain TSCII, active compounds read low

Measured: normalized growth

CC(C)(C)c1csc(NC(=O)c2ccc(Cl)cc2Cl)n1
inactive: [1] 0.974 | [2] 0.976 | [3] 0.981 | [4] 0.971 | [5] 0.983 | [6] 0.973 | [7] 0.978 | [8] 0.962 | [9] 0.98 | [10] 0.978 | [11] 0.919 | [12] 0.991 | [13] 0.961 | [14] 0.97 | [15] 0.963 | [16] 0.95 | [17] 0.94 | [18] 0.966 | [19] 0.973 | [20] 0.964 | [21] 0.972 | [22] 0.975 | [23] 0.954 | [24] 0.938 | [25] 0.93 | [26] 0.867 | [27] 0.819 | [28] 0.98 | [29] 0.805 | [30] 0.973 | [31] 0.785 | [32] 0.864 | [33] 0.964 | [34] 0.978 | [35] 0.976 | [36] 0.993 | [37] 0.938 | [38] 0.939 | [39] 0.901 | [40] 0.958 | [41] 1.01 | [43] 0.968 | [44] 0.913 | [45] 0.9 | [46] 0.972 | [47] 0.931 | [48] 0.97 | [49] 0.98 | [50] 0.943 | [51] 0.974 | [52] 0.953 | [53] 0.967 | [54] 0.961 | [55] 0.91 | [56] 0.969 | [57] 0.917 | [58] 0.956 | [59] 1.01 | [60] 0.898 | [61] 0.975 | [62] 0.948 | [63] 0.946 | [64] 0.966 | [65] 0.982 | [67] 0.977 | [68] 0.958 | [69] 0.946 | [70] 0.938 | [71] 0.972
active: [42] 0.716 | [66] 0.843

C/C(=N/Nc1nc(C(C)(C)C)cs1)c1ccc(Cl)c(Cl)c1
inactive: [1] 0.986 | [2] 0.983 | [3] 0.994 | [4] 0.99 | [5] 0.987 | [6] 0.981 | [7] 0.996 | [8] 0.981 | [9] 0.994 | [10] 0.99 | [11] 0.919 | [12] 0.977 | [13] 0.978 | [14] 0.973 | [15] 0.944 | [16] 0.844 | [17] 0.943 | [18] 0.987 | [19] 0.981 | [20] 0.985 | [21] 0.91 | [22] 0.994 | [23] 0.945 | [24] 0.932 | [25] 0.923 | [27] 0.759 | [28] 0.965 | [29] 0.953 | [30] 0.993 | [31] 0.839 | [32] 0.954 | [33] 0.889 | [34] 0.993 | [35] 0.835 | [36] 0.891 | [37] 0.97 | [38] 0.949 | [39] 0.98 | [40] 0.991 | [41] 0.969 | [43] 0.933 | [44] 0.908 | [45] 0.916 | [46] 0.983 | [47] 0.97 | [48] 0.986 | [49] 0.986 | [50] 0.917 | [51] 0.99 | [52] 0.92 | [53] 0.976 | [54] 0.987 | [55] 0.899 | [56] 0.989 | [57] 0.871 | [58] 0.943 | [59] 1 | [60] 0.792 | [61] 0.981 | [62] 0.903 | [63] 0.932 | [64] 0.899 | [65] 0.987 | [67] 0.992 | [68] 0.983 | [69] 0.974 | [70] 0.974 | [71] 0.989
active: [26] 0.753 | [42] 0.803 | [66] 0.757

Reference: PubChem BioAssay AID1159580 (chemical genetic matrix, 2015)
